Marburg entry inh: qHTS for inhibitors of binding or entry into cells for Marburg Virus | Marburg virus pseudotyped entry inhibition, cell reporter | Potency, µM (top dose mostly 37.8 µM), for inactives: at the top dose activity change, negative = inhibition, usual class: inhibitors | 1.8% of 300,000 active | AID 540276, 2011; calls by dose curve; tested in HEK293 cells; further: potency means the concentration at half of the fitted maximal effect
Lassa entry inh: qHTS for Inhibitors of binding or entry into cells for Lassa Virus; Lassa virus pseudotype entry inhibition, cell reporter; AID 540256, 2011; Potency, µM (titrated, usually from 37.9 µM), inactives show at the top dose activity change, negative = inhibition, most hits filed as inhibitors; 1.2% of 300,000 active; calls by dose curve; tested in HEK293 cells; further: potency means the concentration at half of the fitted maximal effect; nearly all actives have a fitted effect of over 50% in size
HCMV inh: qHTS Assay for inhibitors of the human cytomegalovirus (HCMV) | HFF cells, HCMV-luciferase reporter, 72 h; stronger effect = lower value | activity change, negative = inhibition, % at 57.5 µM | 4.5% of 410,000 active | AID 1259415, 2018; in the data active means activity change below about -60%; inconclusive means no clear call, values can overlap the other calls; inactive means above about -39%
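Luciferase read-out from HCMV-luciferase-infected HFFs (MOI 1 PFU/cell) 72 h post infection at 37C; compounds added after 16 h cell attachment; activity normalized between buffer-only basal and Salinomycin (10uM) inhibitor controls.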
FMDV inh: High Throughput Screening for Foot and Mouth Disease Virus Antivirals; FMDV antiviral cell-based qHTS; Potency, µM (doses to about 57.9 µM), for the others: top-dose activity change, negative = inhibition, actives largely listed as inhibitors; 1.2% of 410,000 active; calls by dose curve; tested in HEK293T cells; further: read-out not given here; potency means the concentration at half of the fitted maximal effect; nearly all actives have a fitted effect of over 45% in size
Vaccinia mCherry: qHTS for Stage-Specific Inhibitors of Vaccinia Orthopoxvirus: mCherry Reporter Primary qHTS | Vaccinia virus mCherry reporter infection, fluorescence | Potency, µM (doses to about 36.5 µM), without a hit: at the highest dose activity change, negative = inhibition, most hits filed as inhibitors | 0.63% of 310,000 active | AID 720579, 2013; calls by dose curve; tested in A549 cells; further: potency means the concentration at half of the fitted maximal effect; nearly all actives have a fitted effect of over 35% in size
VACV Venus inh: qHTS for Stage-Specific Inhibitors of Vaccinia Orthopoxvirus: Venus Reporter Primary qHTS; Potency, µM (highest dose often 36.5 µM), for inactives: at the top dose activity change, negative = inhibition, usual class: inhibitors; AID 720580, 2013; Vaccinia virus Venus reporter expression, fluorescence; 0.46% of 330,000 active; calls by dose curve; tested in A549 cells; further: potency means the concentration at half of the fitted maximal effect; nearly all actives have a fitted effect of over 30% in size
* = called active by the depositor; [ ] = remark or other dose. An excerpt weighted towards active compounds, which were near 6.5% of everything screened. On the % scale 0 is the no-effect control and ±100 the full control effect.

Screening CCOC(=O)c1cc(NC(=O)c2ccccc2)c(=O)n2c1oc1ccccc12 returned HCMV inh -71.1*, FMDV inh -10.9%, Vaccinia mCherry 10µM* and VACV Venus inh 7.94µM*.
For COC(=O)C[N+](C)(C)CC#Cc1ccccc1 the results were Marburg entry inh 2.5%, Lassa entry inh 5.17µM*, HCMV inh -9.2, FMDV inh -15.6%, Vaccinia mCherry inactive and VACV Venus inh -15.9%.
Cc1cc(C(=O)OCC(=O)Nc2nc(-c3ccccc3)cs2)c(C)o1 was read as Marburg entry inh -3.0%, Lassa entry inh inconclusive, HCMV inh -101.4*, FMDV inh -18.3% and VACV Venus inh inconclusive.
`C[C@@H]1CNC(=O)c2c(C(=O)N3CCN(c4ccccc4)CC3)ncn21` gave HCMV inh -5.4.
CCOC(=O)c1[nH]ncc1CN1CCC(Cc2cccc(OC)c2)(C(=O)OCC)CC1 was read as HCMV inh -19.9 and FMDV inh -13.9%.
`O=C(CCN1C(=O)/C(=C\c2ccccc2F)SC1=S)N1CCOCC1` gave HCMV inh 1.7, FMDV inh -18.6%, Vaccinia mCherry inconclusive and VACV Venus inh 12.6µM*.
Screening N#Cc1cn(C2OC(CO)C(O)C2O)c2ncnc(N)c12 (configuration not stated) returned Marburg entry inh inconclusive, Lassa entry inh 0.631µM*, HCMV inh -99.9*, FMDV inh 14.3%, Vaccinia mCherry inconclusive and VACV Venus inh inconclusive.
Screening Nc1c(C(=O)N2CCOCC2)sc2nc3c(cc12)CCC3 returned HCMV inh 44.0, FMDV inh 21.0%, Vaccinia mCherry -9.4% and VACV Venus inh -11.6%.
`N#CCCN1CCN(C(=S)c2ccc(-c3cccc(Cl)c3)o2)CC1` gave Marburg entry inh -15.7%, Lassa entry inh 25.9%, HCMV inh 20.7, FMDV inh 47.2%, Vaccinia mCherry -29.6% and VACV Venus inh -20.0%.
`COC(=O)c1sc(NC(=O)c2cc(-c3ccccc3)nc3ccccc23)c(C#N)c1C` gave Marburg entry inh inconclusive, Lassa entry inh inconclusive, HCMV inh -97.5*, FMDV inh 3.16µM*, Vaccinia mCherry 15.8µM* and VACV Venus inh inconclusive.
`C=CCN1C(=O)NC(c2ccccc2)(C(F)(F)F)S/C1=C(\C#N)c1nnc(N2CCOCC2)n1-c1ccccc1` (configuration not stated) gave Marburg entry inh -27.6%, Lassa entry inh -29.3%, HCMV inh -24.8 and FMDV inh 31.6µM*.
Screening CC(=O)Nc1ccc(C#Cc2ccc(NC(C)=O)cc2)cc1 returned Marburg entry inh 4.61µM*, Lassa entry inh 7.3µM*, HCMV inh -72.1*, Vaccinia mCherry -15.8% and VACV Venus inh -5.9%.
`c1cc2c3c(cccc3c1)NC1(CCCCCC1)N2` gave Marburg entry inh inconclusive, Lassa entry inh 10.2%, HCMV inh 46.9, FMDV inh -16.2%, Vaccinia mCherry -11.9% and VACV Venus inh -6.8%.
Screening CC(=O)n1cc(N(C(=O)CCl)c2ccc(C)cc2)c2ccccc21 returned Marburg entry inh 7.08µM*, Lassa entry inh inconclusive, HCMV inh -97.4*, FMDV inh 14.1µM*, Vaccinia mCherry -10.1% and VACV Venus inh -19.1%.
`Clc1cccc(Cl)c1CNc1ccc(N2CCCC2)cc1` gave Marburg entry inh inconclusive, Lassa entry inh 3.8%, HCMV inh -77.5*, FMDV inh -9.0%, Vaccinia mCherry -5.8% and VACV Venus inh 9.8%.
Screening CC1CC(N(C(=O)c2ccco2)c2ccccc2)c2ccccc2N1C(=O)c1ccco1 (configuration not stated) returned Marburg entry inh inconclusive, Lassa entry inh -24.7%, HCMV inh 32.4 and FMDV inh -1.2%.
C=C(CCN1C=C(C(=O)OCC)C(c2ccccc2)NC1=O)c1ccccc1 (configuration not stated) was read as Marburg entry inh 9.8%[14.2 µM].
`COCC(=O)Oc1c(S(=O)(=O)c2ccc(C)cc2)c(C)nn1C(C)(C)C` gave Marburg entry inh 6.0%[46.1 µM], Lassa entry inh -2.0%[46.1 µM], HCMV inh -70.7*, FMDV inh -13.3%, Vaccinia mCherry -9.2% and VACV Venus inh -25.1%.
`O=S(=O)(c1ccc(C(F)(F)F)cc1)N1CCN(c2nc(-c3cccs3)nc3ccccc23)CC1` gave Vaccinia mCherry inactive and VACV Venus inh -10.7%.
Screening O=C(NCc1cc(C(F)(F)F)ccc1Cl)c1cccc2c1C(=O)c1ccc(N3CCCCC3)cc1S2(=O)=O returned HCMV inh -4.4, FMDV inh -7.7%, Vaccinia mCherry -6.9% and VACV Venus inh 1.7%.
O=C(Cc1cccs1)Nc1ccc(C(=O)O)cc1 was read as Marburg entry inh inconclusive, Lassa entry inh 5.3%, HCMV inh -77.0*, FMDV inh -4.2% and VACV Venus inh -16.0%.
For O=C(O)c1cccc(C(=O)O)c1S(=O)Cc1ccccc1 (configuration not stated) the results were HCMV inh -66.0*.
Screening COc1cc2nc(N3CCN(C)CC3)nc(NC3CCN(C)CC3)c2cc1OC returned Vaccinia mCherry -15.2% and VACV Venus inh -29.8%.
COc1cc2c(NC3CCN(C)CC3)nc(N3CCCN(C)CC3)nc2cc1OCCCCCCN(C)C was read as Vaccinia mCherry 5.01µM* and VACV Venus inh 7.08µM*.
For COc1cc(Nc2c3ccccc3nc3ccccc23)cc(OC)c1OC the results were Marburg entry inh 2.82µM*, Lassa entry inh inconclusive, HCMV inh -32.2, FMDV inh -24.1%, Vaccinia mCherry inconclusive and VACV Venus inh inconclusive.
C=C1C=C(C(F)F)n2ncc(C(=O)Nc3ccc(Br)cc3C(F)(F)F)c2N1 was read as Vaccinia mCherry -13.6% and VACV Venus inh -11.9%.
Screening O=C(CNC1=NCCS1)c1c[nH]c2ccccc12 returned Vaccinia mCherry -9.4% and VACV Venus inh -15.2%.
For CCCCc1c(-c2ccccc2OC)ncn1CCc1ccccc1OC the results were HCMV inh -68.3*, FMDV inh 22.4µM*, Vaccinia mCherry inconclusive and VACV Venus inh inconclusive.
For Cn1c(=O)c([N+](=O)[O-])c(N2CCSCC2)c2ccccc21 the results were Marburg entry inh 3.6%, Lassa entry inh inconclusive, HCMV inh inconclusive, FMDV inh inconclusive, Vaccinia mCherry inconclusive and VACV Venus inh -22.2%.

Compound activity: PubChem BioAssay, National Center for Advancing Translational Sciences (NCATS)
